Laboratory results taken from PubChem BioAssay (NCI).
About 83,000 compounds went through this panel and 20% of them were active in at least one assay; those are over-represented in the sample as a whole.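 Activity criterion: percent growth below 10, measured after cells in 96-well plates were exposed to a single compound concentration for 48 hours.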 Values without a mark were called inactive. Active and inactive are the calls of the source.

System: NCI-H522 lung
Assay: NCI-60 one-dose screen, 48 h (100 = growth as untreated, 0 = no growth, -100 = all killed)
Conditions: 10 µM unless noted
Protocol: Growth inhibition of the NCI-H522 human Non-Small Cell Lung tumor cell line is measured as a screen for anti-cancer activity. Cells are grown in 96 well plates and exposed to the test compound for 48 hours. Compounds are tested at a single concentration, which is 10^-5 M for most compounds. The reported endpoint is percent growth (GI% or GIPRCNT), where numbers from 0 - 100% represent growth inhibition, and numbers from -100% - 0 represent cell death. For example, a value of 40 represents 60% growth inhibition. A value of 0 means no net growth occurred over the course of the experiment. A value of -40 indicates 40% of cells at the beginning of the experiment died by the end of the experiment. A value of -100 means all cells are dead at the end of the experiment.
NCI-60 Human Tumor Cell Lines Screen was performed using the standard one-dose NCI protocol, which is described in more detail at https://dtp.cancer.gov/discovery_development/nci-60/default.htm.
Compounds with GIPRCNT values below 10 were considered active. Activity score was based on GIPRCNT using the following formula: […]
Score is 0 for GIPRCNT values of 100 or above, 50 for GIPRCNT values of 0, and 100 for GIPRCNT values of -100.

Going from `COc1ccc(Oc2ccc(C3CC(c4cc(OC)c(OC)c(OC)c4)=NN3C(C)=O)cc2)cc1` (stereo not given) to `COc1ccc(/C(C)=C(\c2ccc(Cl)cc2)c2ccc(OCCN)cc2)cc1`, the growth rises from 20% to 102%.

Compared with `CCc1ccc(NC(=O)N[C@@H](Cc2cccc(F)c2)C(=O)N[C@@H]2C(=O)N3CCC[C@H]3C(=O)N3CCCC[C@H]3C(=O)N[C@@H](CO)C(=O)N3C[C@H](C)C[C@H]3C(=O)O[C@H]2C)c(F)c1`, `C[C@@H]1C[C@H]2C(=O)OCC(NC(=O)[C@H](Cc3cc(F)cc(F)c3)NC(=O)Nc3ccc(Cl)cc3F)C(=O)N3CCC[C@H]3C(=O)N3CCCC[C@H]3C(=O)N[C@@H](C)C(=O)N2C1` (stereo not given in full) is lower in growth: 20.1% for the first, 17.2% for the second.

First: N#C/C(=C\c1ccc(Cl)cc1Cl)C(N)=O
Second: O=C(Nc1cccc(Cl)c1)Nc1nc2ccc(-c3cccc4ccccc34)cc2s1
The growth of the first is higher: 93.9% for the first, 25.8% for the second.

Compared with `O=C(/C=C1\C=CN(CCCCCCF)c2ccccc21)n1ccc2ccccc21`, `O=C(/C=C1\C=CN(CCCCO)c2ccccc21)n1ccc2ccccc21` is higher in growth: 86.4% for the first, 99.7% for the second.

Going from `C=CCn1c(SCC(=O)Nc2cccc(C(=O)/C=C/c3ccc(C)cc3)c2)nc2ccccc2c1=O` to `C=CCn1c(SCC(=O)Nc2cccc(C(=O)/C=C/c3ccc(Cl)cc3)c2)nc2ccccc2c1=O`, the growth falls from 83.8% to 81.8%.

Compared with `O=C(CCCCCCN1CC(=O)N2[C@@H](c3ccccc3)c3[nH]c4ccccc4c3C[C@H]2C1=O)NO`, `O=C1[C@H]2Cc3c([nH]c4ccccc34)[C@@H](c3c(Cl)cccc3Cl)N2C(=O)CN1C1CCN(Cc2ccccc2)CC1` is higher in growth: 35% for the first, 38.2% for the second.

First: CS(=O)(=O)c1nccc(-c2c(-c3ccc(F)c(OCc4ccccc4)c3)nc3sccn23)n1
Second: CSc1nccc(-c2c(-c3ccc(F)c(OCc4ccc(F)cc4)c3)nc3sccn23)n1
The growth of the first is higher: 74.1% for the first, 66.7% for the second.

First: Oc1ccccc1/C=N/Nc1nc(N/N=C/c2ccccc2O)nc(N2CCOCC2)n1
Second: Brc1cccc(/C=N/Nc2nc(N/N=C/c3cccc(Br)c3)nc(N3CCOCC3)n2)c1
The growth of the first is higher: 60.9% for the first, 33.6% for the second.

First: CCOc1ccc2nc(NC(=O)Nc3ccccc3C)sc2c1
Second: O=C(COc1ccc(C2SCC(=O)N2c2ccccc2)cc1)c1ccccc1 (stereo not given)
The growth of the first is lower: 32.7% for the first, 80.6% for the second.

First: CC(C)c1nn(-c2ccccc2)c(N2CCCCC2)c1/C=N/NC(N)=S
Second: C#CCOc1ccccc1C(Nc1ccccc1)c1nnnn1C1CCCCC1 (stereo not given)
The growth of the first is higher: 86.1% for the first, 80.1% for the second.

Compared with `COc1ccc(/C=N/Nc2nc(Nc3ccccc3)nc(Nc3ccc(S(N)(=O)=O)cc3)n2)cc1`, `COc1ccc(-c2cc(-c3cccc4ccccc34)n3c(n2)nc2ccccc23)cc1` is lower in growth: 82.5% for the first, 50.3% for the second.

Compared with `O=S(=O)(Nc1cc(Cl)cc(Cl)c1)c1ccc(-c2cnc(C3CC3)o2)cc1`, `Cn1cc2c(c1)-c1c(sc3nc(-c4ccc(NC(=O)Nc5cc(C(C)(C)C)on5)cc4)cn13)CC2` is higher in growth: 33.9% for the first, 81.5% for the second.

Going from `Cn1cc(-c2nnc(N)nc2-c2cn(C)c3ccc(F)cc23)c2cc(F)ccc21` to `Cn1c2ccc(Br)cc2c2c3c(c4c5cc(F)ccc5oc4c21)C(=O)N(O)C3=O`, the growth falls from 73.2% to 72.1%.

First: COc1cc(-c2nc(SCc3ccc(C)cc3)[nH]c(=O)c2C#N)ccc1OCc1ccccc1
Second: CCNC(=O)Oc1ccc(/C(=C(/C)c2ccccc2)c2ccc(OCCN3CCCC3)cc2)cc1
The growth of the first is higher: 95.6% for the first, 83.3% for the second.

Compared with `CSc1ccc(/C(=N/N=C(N)N)c2ccccc2)cc1`, `C#C[C@]1(O)CC[C@H]2[C@@H]3CC=C4c5sc(-c6cccc(F)c6)nc5CC[C@]4(C)[C@H]3CC[C@@]21C` is higher in growth: 11.8% for the first, 89.2% for the second.

For `O=C(Nc1cccc(Cl)c1)Nc1nc2ccc([N+](=O)[O-])cc2s1`, the growth was 2.99% (active).
In the case of `Cc1cc(O)c(=O)cc2c1C[C@H]1CC(C)(C)/C=C/C[C@]3(C)Oc4cc(=O)c(O)cc(C)c4C[C@H]3C[C@H](O)[C@@]1(C)O2`, the growth is reported as -26.9% (active).
In the case of `O=C(NCCCNc1cc(-c2cn(-c3ccccc3)nc2-c2cccc(O)c2)ccn1)Nc1ccc(F)cc1`, the growth is reported as 1.7% (active).
`CCN1C(=O)N(CC)C2C1NN=C1SC(c3ccccc3)=CC(=O)N12` (stereo not given) was tested, and the growth was -42.6% (active).
`Oc1ccc(CSc2nnc(-c3cnccn3)n2-c2ccccc2)c2cccnc12` was tested, and the growth was 2.33% (active).
`CS(=O)c1nccc(-c2c(-c3ccc(F)c(OCc4ccc(F)cc4)c3)nc3sccn23)n1` (stereo not given) was tested, and the growth was -51.8% (active).
In the case of `COc1cc2c3c(n(CCCNCC4CC4)c(=O)c2cc1OC)-c1cc2c(cc1C3=O)OCO2`, the growth is reported as -66.1% (active).
In the case of `CC1OC(O[C@@H]2C(O)C(CO)OC(O[C@H]3COC(O[C@H]4CC[C@]5(C)[C@H]6CC[C@]78OC[C@@]9(CC[C@](C)(C=O)C[C@H]97)[C@H](O)C[C@@]8(C)[C@]6(C)CC[C@H]5C4(C)C)[C@@H](OC4OC(CO)[C@@H](O)[C@@H](O)[C@@H]4O)[C@@H]3O)[C@H]2OC2OC[C@@H](O)[C@@H](O)[C@@H]2O)[C@@H](O)[C@@H](O)[C@H]1O` (stereo not given in full), the growth is reported as -55.4% (active).
With `Cc1cn(-c2cc(NC(=O)c3cncc(C#Cc4cnc5ccc(OCCCS(C)(=O)=O)nn45)c3)cc(C(F)(F)F)c2)cn1` the growth was 3.59% (active).
In the case of `CCOC(=O)c1c(NC(=O)c2cccc(C(F)(F)F)c2)sc2c(CN3CCN(C)CC3)c(O)ccc12`, the growth is reported as -14.4% (active).
